Source: PubChem
Rows were chosen to be rich in hits. Some 3.5% of all compounds tested hit in one or more screens of this group.
TEAD-YAP inh: TEAD-YAP interaction inhibition. HEK-TIYL cells, TEAD-Gal4/YAP UAS-luciferase luminescence. 1.4% of 640,000 active. inhibition, % at 9.12 µM; in the data active = inhibition above about 32%;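 also: 0% = median of test compound wells and 100% = reference inhibitor wells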
FBW7 activator: activators of human E3 ligase FBW7. 0.13% of 650,000 active. Q969H0. AlphaScreen FBW7–phospho-cyclin E peptide binding, activator screen. normalized activity (activation), % at 26.1 µM; in the data active = normalized activity above about 1.9%;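 also: purified mutant Fbw7 with reduced substrate affinity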
MITF inh: human MITF inhibition, primary screen; O75030; AlphaScreen MITF homodimerization, bead proximity signal; inhibition, % at 2.6 µM; 0.91% of 650,000 active; AID 1259374; in the data active = inhibition above about 50%;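 also: 0% = vehicle wells with protein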
Target sequence (O75030 whole entry, looked up): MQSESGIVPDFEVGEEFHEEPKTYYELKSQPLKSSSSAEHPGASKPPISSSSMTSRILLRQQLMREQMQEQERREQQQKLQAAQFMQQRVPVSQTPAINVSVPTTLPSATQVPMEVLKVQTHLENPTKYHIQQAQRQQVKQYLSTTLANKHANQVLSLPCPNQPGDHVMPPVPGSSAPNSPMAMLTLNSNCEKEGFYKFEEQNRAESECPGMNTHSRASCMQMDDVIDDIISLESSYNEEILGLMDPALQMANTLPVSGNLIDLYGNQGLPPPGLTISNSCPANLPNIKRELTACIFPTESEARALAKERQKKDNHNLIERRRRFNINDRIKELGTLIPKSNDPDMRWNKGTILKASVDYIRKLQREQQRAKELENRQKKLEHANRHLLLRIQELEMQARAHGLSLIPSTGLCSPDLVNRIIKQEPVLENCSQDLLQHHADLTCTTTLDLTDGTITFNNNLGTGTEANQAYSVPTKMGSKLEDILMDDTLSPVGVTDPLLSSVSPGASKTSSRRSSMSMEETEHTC
GPR151 activ: human GPR151 activation; Q8TDV0; AID 1508602; 1% of 650,000 active; PathHunter beta-arrestin GPR151 cells, luminescence; activation, % at 11.2 µM; in the data active = activation above about 4.9%;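 also: 0% = median of compound wells and 100% = cells with positive control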
MITF confirm: human MITF inhibition, confirmation; AlphaScreen MITF homodimerization, biotin/His-MITF beads; shares compounds with MITF inh; AID 1259372; inhibition, % at 2.6 µM; 16% of 4,700 active;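 active = inhibition above a cutoff derived from the DMSO control wells, cut at about 28% in these data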;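 also: 0% = MITF dimer wells with DMSO only; inhibitors lower the bead chemiluminescence by keeping MITF from dimerizing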
AS interf DR: counter-screen: compounds optically interfering with AlphaScreen. shares compounds with MITF inh. AlphaScreen optical interference counterscreen, cell-free. IC50, µM. 6% of 480 active. AID 1259373; call rule not given here
AlphaScreen intf2: AlphaScreen optical interference, counter-screen. shares compounds with MITF inh. LysRS AlphaScreen counterscreen, signal interference, triplicate. inhibition, % at 2.6 µM. 7.6% of 4,700 active. AID 1259376;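 active = inhibition above a cutoff derived from the DMSO control wells, cut at about 30% in these data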
* = called active by the depositor; . = not tested or not shown.

SMILES | TEAD-YAP inh | FBW7 activator | MITF inh | GPR151 activ | MITF confirm | AlphaScreen intf2 | others
CCN(CC)c1ccc(C(=O)O)cc1 | -8 | 0 | 4 | 1 | . | .
COc1cc(OC)c(OC)cc1/C=N/NS(=O)(=O)c1ccc(C)c([N+](=O)[O-])c1 | -5 | 0 | 13 | -1 | . | .
C/C=C/c1ccc(OCC(O)CN2CCN(Cc3ccc4c(c3)OCO4)CC2)c(OC)c1 (stereo not drawn) | 6 | 0 | 64* | 2 | 15 | 14
O=C(NCCOc1ccc(Cl)cc1)c1cccc(C(=O)NCCOc2ccc(Cl)cc2)c1 | 6 | 0 | 7 | 0 | . | .
O=[N+]([O-])c1ccccc1CN1CCN(c2ccccn2)CC1 | 8 | 0 | 54* | 0 | 1 | -3
CCS(=O)(=O)N1CCN(Cc2ccccc2[N+](=O)[O-])CC1 | 2 | 0 | -1 | 0 | . | .
CCN(CC)CCNS(=O)(=O)c1ccc2[nH]cc(C(=O)O)c(=O)c2c1 | 2 | 0 | 52* | 0 | 5 | 5
O=S1(=O)CC(OS(=O)(=O)c2ccccc2)C(OS(=O)(=O)c2ccccc2)C1 (stereo not drawn) | 2 | 0 | 71* | 1 | -5 | -6
O=C(Cn1cc(C(=O)c2ccco2)c2ccccc21)NCc1cccnc1 | 5 | 0 | 67* | 0 | 62* | -4 | AS interf DR=>6.5
CCCNC(=O)Nc1ccc(Cl)c(C(=O)O)c1 | 2 | 0 | 64* | 0 | -16 | -8
Cc1ccc(C)c(OCC(=O)NCCc2ccccc2)c1 | -62 | 0 | -10 | -1 | . | .
Cc1ccn2c(CNCc3ccc4c(c3)OCO4)c(C(=O)N3CCCCCC3)nc2c1 | -2 | 0 | -28 | 0 | . | .
CN(C)CCOc1cc(-c2ccnc(N)n2)ccc1NC(=O)[C@H]1COc2ccccc2O1 | 2 | 0 | 3 | 0 | . | .
COc1ccc(C(=O)Nc2ccccc2C(=O)NC(C(=O)Nc2cccc3ccccc23)C(C)C)cc1 (stereo not drawn) | -2 | 0 | 15 | 0 | . | .
CC(C)N1CCN(c2ccc(Oc3cc(Nc4ccccc4C(N)=O)c(C(F)(F)F)cn3)cc2)CC1 | 14 | 1 | 12 | -1 | . | .
CCC1CCCCN1c1ncnc(N)c1[N+](=O)[O-] (stereo not drawn) | 30 | 0 | 14 | 2 | . | .
Cc1ncc2c(c1CNC(=O)Cc1cccs1)CCN(C(=O)C1(C)CCCCC1)C2 | 7 | 0 | 74* | -1 | 15 | 10
CCOc1ccccc1CN(C)CCc1ccccn1 | 2 | 0 | 89* | -1 | -7 | 15
O=C(CN1CCN(Cc2ccccc2)CC1)N1CCCc2ccccc21 | 19 | 0 | 72* | -2 | -3 | 2
O=C(CNCCOCCO)N1c2ccccc2Sc2ccccc21 | 12 | 0 | 74* | 1 | 6 | 7
O=C(/C=C/c1ccc(-c2ccc(F)cc2)o1)c1ccco1 | -64 | 0 | 58* | 0 | 77* | 40*
Cc1ccc(Nc2nc(-c3ccc(C)cc3)nc3ccccc23)cc1 | 7 | 0 | 12 | -2 | . | .
c1ccc(-c2cc3c(NCCCN4CCOCC4)ncnc3s2)cc1 | -7 | 0 | 61* | -1 | -1 | -3
CN(C(=O)c1coc(=O)c2ccccc12)c1ccccc1F | 10 | 0 | -2 | 0 | . | .
COc1ccc(/C=N/NC(=O)CNc2ccc3ccccc3c2)cc1Cl | -12 | 0 | 15 | -1 | . | .
SMILES | TEAD-YAP inh | FBW7 activator | MITF inh | GPR151 activ | MITF confirm | AlphaScreen intf2 | others
CCCC1(CC)NC(=S)N(c2cccc(C)c2C)N1 (stereo not drawn) | 3 | 1 | 7 | 1 | . | .
COc1cc(OC)c(OC)cc1CN1CCN(Cc2cc(OC)c(OC)cc2[N+](=O)[O-])CC1 | 2 | 0 | 62* | 0 | 5 | 15
N#Cc1c(NC(=O)COc2ccc3c(c2)OCO3)sc2c1CCC2 | -13 | 0 | 12 | 0 | . | .
O=C(CSc1n[nH]c(-c2cccnc2)n1)Nc1cccc(C(F)(F)F)c1 | 7 | 1 | 9 | -1 | . | .
C=COCCCNc1ncnc2sc(-c3ccccc3)cc12 | 6 | 0 | 61* | -1 | 7 | 8
COc1cccc(CN(CCN(C)C)C(=O)c2cn3ccc(-c4ccncc4)cc3n2)c1 | -1 | 0 | 6 | -1 | . | .
COc1ccccc1C(=O)Nn1c(-c2ccc(Br)cc2)nc2ccccc2c1=O | 7 | 0 | -1 | 0 | . | .
Cc1ccc(-c2ccc(/C=c3/sc4nc5ccccc5n4c3=O)o2)cc1Cl | 4 | 0 | 5 | -2 | . | .
Brc1csc(CN2CCN(Cc3ccc4c(c3)OCO4)CC2)c1 | 0 | 1 | 62* | 0 | 10 | 13
COc1cccc(/C=N/NS(=O)(=O)c2ccc(C)cc2)c1 | 0 | 0 | 77* | 1 | -3 | -7
C[C@@H]1NC(=O)[C@H]2CN(C(=O)NCc3ccccc3)CCN2C1=O | -2 | 0 | 71* | 0 | 75* | -11 | AS interf DR=>6.5
COc1ccc(CN2CCN(S(=O)(=O)c3ccc(F)cc3)CC2)cc1OC | 5 | 1 | 53* | -2 | -1 | 10
CC(C(=O)N1c2ccccc2CC1C)N1CCN(S(=O)(=O)c2ccccc2F)CC1 (stereo not drawn) | 17 | 0 | 75* | 0 | 5 | 13
CC(=O)N1CCN(S(=O)(=O)c2ccc(S(=O)(=O)N3CCC(C)CC3)cc2)CC1 | -2 | 0 | 15 | -1 | . | .
CN1CCC(N(C)CC(O)COC(c2ccc(F)cc2)c2ccc(F)cc2)CC1 (stereo not drawn) | 3 | 0 | 60* | -1 | -11 | 4
CCSc1nc(-c2ccccc2)ccc1C#N | -8 | 0 | -5 | 0 | . | .
CCN(Cc1ccccc1)C(=O)c1ccc(OC)c(OC)c1 | -8 | 0 | 1 | 2 | . | .
O=[N+]([O-])c1ccc(S(=O)(=O)N2CCN(Cc3ccccc3Cl)CC2)cc1 | -3 | 0 | 62* | 2 | 15 | 15
COCCCNCCCCOc1ccc(C(C)C)c(C)c1 | 7 | 0 | 58* | 0 | 4 | 15
CCOc1ccccc1N1CCN(C(=O)C2CCNCC2)CC1 | 6 | 0 | 58* | 0 | 11 | 13
CCCN1CCCc2cc(CCNS(=O)(=O)c3cccs3)ccc21 | -3 | 0 | 58* | -1 | -6 | -3
CCOC(=O)c1ccc(NC(=O)c2sc(NC(=O)c3ccc(OC)cc3)c(C(=O)OCC)c2C)cc1 | 7 | 0 | -1 | 0 | . | .
O=C(c1ccc2cncc(-c3cc4ccccc4o3)c2n1)N1CCOCC1 | 23 | -1 | 18 | 1 | . | .
CCOC(=O)Cn1c(=O)oc2cc(S(=O)(=O)Nc3cccc(C(=O)OCC)c3)ccc21 | 16 | 0 | 1 | 2 | . | .
CC1CCCN(CCCN(Cc2ccco2)C(=S)Nc2ccccc2Cl)C1 (stereo not drawn) | 5 | 0 | 3 | 1 | . | .
COc1ccccc1CN1CCC(N2CC(C)OC(C)C2)CC1 (stereo not drawn) | 10 | 0 | 52* | 0 | -13 | -5
